In PubChem BioAssay (NCATS):
Inconclusive results are not listed. A call without a number means that no potency is given here. The source made the active and inactive calls. The call rests on the fitted dose curve; in most records, active means well fitted inhibition curve with a large enough effect; inconclusive means small, poorly fitted or top-dose-only effect; inactive means flat fitted curve, though single readings scatter.

What was measured:
Test in all cases: qHTS profiling for inhibitors of Plasmodium falciparum proliferation (AID 504749); further: nearly all actives have a fitted effect of over 60% in size
Settings in all cases: P. falciparum in erythrocytes, SYBR Green DNA, 72 h; series mostly up to 28.7 µM
3D7 = test system: 3D7
How it was run: (§1)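 P. falciparum-infected erythrocytes (0.3% parasitemia, 2.5% hematocrit final) were exposed to compounds for 72 h at 37 C in 5% CO2, then lysed with SYBR Green buffer overnight at room temperature; parasite DNA fluorescence was normalized to artemisinin and DMSO controls.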

C2A = test system: C2A
How it was run: as §1

CP194 = test system: CP194
How it was run: as §1

CP201 = test system: CP201
How it was run: as §1

CP237 = test system: CP237
How it was run: as §1

CP250 = test system: CP250
How it was run: as §1

CP256 = test system: CP256
How it was run: as §1

CP269 = test system: CP269
How it was run: as §1

CP305 = test system: CP305
How it was run: as §1

CP315 = test system: CP315
How it was run: as §1

CP329 = test system: CP329
How it was run: as §1

DIV30 = test system: DIV30
How it was run: as §1

JCK = test system: JCK
How it was run: as §1

P94_40 = test system: P94_40
How it was run: as §1

PAD = test system: PAD
How it was run: as §1

PC15 = test system: PC15
How it was run: as §1

SC27B = test system: SC27B
How it was run: as §1

TAB109 = test system: TAB109
How it was run: as §1

TAB165 = test system: TAB165
How it was run: as §1

TAB113 = test system: TAB113
How it was run: as §1
Potency means the concentration at half of the fitted maximal effect.

SMILES | Potency (3D7) | Potency (C2A) | Potency (CP194) | Potency (CP201) | Potency (CP237) | Potency (CP250) | Potency (CP256) | Potency (CP269) | Potency (CP305) | Potency (CP315) | Potency (CP329) | Potency (DIV30) | Potency (JCK) | Potency (P94_40) | Potency (PAD) | Potency (PC15) | Potency (SC27B) | Potency (TAB109) | Potency (TAB165) | Potency (TAB113)
OCCOC[C@H]1O[C@H](OCCO)[C@H](OCCO)[C@@H](OCCO)[C@@H]1OCCO (tested in a mixture with another compound) | inactive | inactive | inactive | inactive | inactive | inactive | inactive | inactive | inactive | inactive | inactive | inactive | inactive | inactive | inactive | inactive | inactive | inactive | inactive | –
CNC1C(O)C(OC2C(N)CC(N)C(OC3OC(CN)=CCC3N)C2O)OCC1(C)O (stereo unspecified) | inactive | inactive | inactive | inactive | inactive | inactive | inactive | inactive | inactive | inactive | inactive | inactive | inactive | inactive | inactive | inactive | inactive | inactive | inactive | inactive
O=C1[C@@H]2C[C@@H]3C[C@H]1C[C@@](O)(C3)C2 | inactive | inactive | inactive | inactive | inactive | inactive | inactive | inactive | inactive | inactive | inactive | inactive | inactive | inactive | inactive | inactive | inactive | inactive | inactive | inactive
CC1(C)SC2C(NC(=O)C(C(=O)O)c3ccccc3)C(=O)N2C1C(=O)O (stereo unspecified) | inactive | inactive | inactive | inactive | inactive | inactive | inactive | inactive | inactive | inactive | inactive | inactive | inactive | inactive | inactive | inactive | inactive | inactive | inactive | inactive
COc1cc2c(cc1O)CCN[C@@]21CS[C@H]2c3c(OC(C)=O)c(C)c4c(c3C(COC1=O)N1C2C2c3c(cc(C)c(OC)c3O)CC([C@@H]1O)N2C)OCO4 (stereo partly specified) | 0.0003 µM (active) | 0.0028 µM (active) | 0.0013 µM (active) | 0.0013 µM (active) | 0.0009 µM (active) | 0.004 µM (active) | 0.0056 µM (active) | 0.0005 µM (active) | 0.0005 µM (active) | 0.0015 µM (active) | 0.0005 µM (active) | 0.0015 µM (active) | – | 0.0009 µM (active) | – | 0.0011 µM (active) | 0.0008 µM (active) | 0.0009 µM (active) | 0.001 µM (active) | 0.0009 µM (active)
O=C(OC[C@@H]1O[C@@](O)(COC(=O)c2cccnc2)[C@H](OC(=O)c2cccnc2)[C@H]1OC(=O)c1cccnc1)c1cccnc1 | inactive | inactive | inactive | inactive | inactive | inactive | inactive | inactive | inactive | inactive | inactive | inactive | inactive | inactive | inactive | inactive | inactive | – | inactive | inactive
OCC1O[C@H](Oc2ccc(O)cc2)C(O)C(O)C1O (stereo partly specified) | inactive | inactive | inactive | inactive | inactive | inactive | inactive | inactive | inactive | inactive | inactive | inactive | inactive | inactive | inactive | inactive | inactive | inactive | inactive | inactive
COC1CC2CCC(C)[C@](O)(O2)C(=O)C(=O)N2CCCCC2C(=O)OC(C(C)CC2CCC(O)C(OC)C2)CC(=O)C(C)/C=C(/C)C(O)C(OC)C(=O)C(C)CC(C)C=CC=C/C=C\1C (stereo partly specified) | 2 µM (active) | 4.47 µM (active) | 3.38 µM (active) | 7.57 µM (active) | 2.82 µM (active) | 3.16 µM (active) | 3.16 µM (active) | 4.26 µM (active) | 5.36 µM (active) | 4.26 µM (active) | 4.26 µM (active) | 0.953 µM (active) | 10 µM (active) | 1.41 µM (active) | 1.26 µM (active) | 4.47 µM (active) | 2 µM (active) | 2.24 µM (active) | 1.12 µM (active) | 1.41 µM (active)
CC1(C)CC1C(=O)N/C(=C/CCCCSCC(N)C(=O)O)C(=O)O (stereo unspecified) | inactive | inactive | inactive | inactive | inactive | inactive | inactive | inactive | inactive | inactive | inactive | inactive | inactive | inactive | inactive | inactive | inactive | inactive | inactive | inactive
CC(=O)C1(O)Cc2c(O)c3c(c(O)c2C(OC2CC(N)C(O)C(C)O2)C1)C(=O)c1c(O)cccc1C3=O (stereo unspecified) | 3.16 µM (active) | 8.91 µM (active) | 12 µM (active) | – | 2.82 µM (active) | 11.2 µM (active) | 10 µM (active) | 15.1 µM (active) | – | – | 12 µM (active) | – | 12.6 µM (active) | 5.01 µM (active) | 10 µM (active) | 11.2 µM (active) | 4.47 µM (active) | 5.62 µM (active) | 4.47 µM (active) | 6.31 µM (active)
C[C@@H]1CCN(C(=O)[C@H](CCCNC(=N)N)NS(=O)(=O)c2cccc3c2NC[C@H](C)C3)[C@@H](C(=O)O)C1 | inactive | inactive | inactive | inactive | inactive | inactive | inactive | inactive | inactive | – | inactive | inactive | inactive | inactive | inactive | inactive | inactive | inactive | inactive | inactive
NC(CSSCC(N)C(=O)O)C(=O)O (stereo unspecified) | inactive | inactive | inactive | inactive | inactive | inactive | inactive | inactive | inactive | inactive | inactive | inactive | inactive | inactive | inactive | inactive | inactive | inactive | inactive | inactive
CC(=O)N1CC(O)CC1C(=O)O (stereo unspecified) | inactive | inactive | inactive | inactive | inactive | inactive | inactive | inactive | inactive | inactive | inactive | inactive | inactive | inactive | inactive | inactive | inactive | inactive | inactive | –
Nc1nc(F)nc2c1ncn2[C@@H]1O[C@H](CO)[C@@H](O)[C@H]1O | inactive | inactive | inactive | inactive | inactive | inactive | inactive | inactive | – | inactive | inactive | inactive | inactive | inactive | inactive | inactive | inactive | inactive | inactive | inactive
CCCC(=O)Nc1c(I)cc(I)c(C[C@H](CC)C(=O)O)c1I | inactive | inactive | inactive | inactive | inactive | inactive | inactive | inactive | inactive | inactive | inactive | inactive | inactive | inactive | inactive | inactive | inactive | inactive | inactive | inactive
C=C[C@@]1(C)C[C@H](OC(=O)CSC(C)(C)CNC(=O)[C@@H](N)C(C)C)[C@@]2(C)C(C)CC[C@@]3(CCC(=O)[C@@H]32)[C@H](C)[C@H]1O (stereo partly specified) | 8.91 µM (active) | 5.01 µM (active) | 1.9 µM (active) | – | 1.41 µM (active) | – | 0.316 µM (active) | 1.07 µM (active) | 0.379 µM (active) | 2.69 µM (active) | 0.601 µM (active) | 7.57 µM (active) | – | 1.58 µM (active) | 4.47 µM (active) | – | 5.62 µM (active) | 0.891 µM (active) | 4.47 µM (active) | 5.62 µM (active)
CN[C@H](C)CCC=C(C)C | 0.316 µM (active) | 0.631 µM (active) | 0.675 µM (active) | 2.13 µM (active) | 0.199 µM (active) | 0.631 µM (active) | 0.631 µM (active) | 0.478 µM (active) | 1.69 µM (active) | 0.849 µM (active) | – | 0.135 µM (active) | 0.355 µM (active) | 0.178 µM (active) | 0.178 µM (active) | 0.355 µM (active) | 0.355 µM (active) | 0.398 µM (active) | 0.251 µM (active) | 0.178 µM (active)
CC1C(=O)C(=O)C=CN1C (stereo unspecified) | inactive | inactive | inactive | inactive | inactive | inactive | inactive | inactive | inactive | inactive | inactive | inactive | inactive | inactive | inactive | inactive | inactive | inactive | inactive | inactive
COc1ccc2cc1Oc1cc3c(cc1OC)CC[N+](C)(C)C3Cc1ccc(cc1)Oc1c(OC)c(OC)cc3c1C(C2)[N+](C)(C)CC3 (stereo unspecified) | inactive | inactive | inactive | inactive | inactive | inactive | inactive | inactive | inactive | inactive | inactive | inactive | inactive | inactive | inactive | inactive | inactive | inactive | inactive | inactive
Nc1nc(/C(=C/CC(=O)O)C(=O)NC2C(=O)N3C(C(=O)O)=CCSC23)cs1 (stereo unspecified) | inactive | inactive | inactive | inactive | inactive | inactive | inactive | inactive | inactive | inactive | inactive | inactive | inactive | inactive | inactive | inactive | inactive | inactive | inactive | inactive
NC(=O)OC[C@@H]1[C@H](NC(=O)/C(=N/OCC(=O)O)c2csc(N)n2)C(=O)N1S(=O)(=O)O | inactive | inactive | inactive | inactive | inactive | inactive | inactive | inactive | inactive | inactive | inactive | inactive | – | inactive | inactive | inactive | inactive | inactive | inactive | inactive
CC[C@@]1(O)CC2CN(CCc3c([nH]c4ccccc34)[C@](C(=O)OC)(c3cc4c(cc3OC)N(C)C3[C@@](O)(C(=O)OC)C(OC(C)=O)[C@]5(CC)C=CCN6CC[C@@]43C65)C2)C1 (stereo partly specified) | 2 µM (active) | 2.82 µM (active) | 3.79 µM (active) | – | 0.794 µM (active) | 3.55 µM (active) | 3.16 µM (active) | 3.01 µM (active) | 3.79 µM (active) | 3.38 µM (active) | 3.01 µM (active) | 1.69 µM (active) | 6.31 µM (active) | 3.55 µM (active) | 2.24 µM (active) | – | 2.82 µM (active) | 3.16 µM (active) | 3.55 µM (active) | 3.98 µM (active)
CN(C)CC/C=C1\c2ccccc2COc2ccc(CC(=O)O)cc21 | inactive | inactive | inactive | inactive | inactive | inactive | inactive | inactive | inactive | inactive | inactive | inactive | inactive | inactive | inactive | inactive | inactive | inactive | inactive | inactive
